Inconclusive results are not listed. Active and inactive are the calls of the source. The call rests on the fitted dose curve; in most records, active means well fitted inhibition curve with a large enough effect; inconclusive means small, poorly fitted or top-dose-only effect; inactive means no such curve, though single readings can be large or run the other way.
Potency means the concentration at half of the fitted maximal effect.

A short description of the assay: qHTS Screen of the MIPE 4.0 Collection Against Ewings Sarcoma (TC32) (AID 1259256). Further: nearly all actives have a fitted effect of over 45% in size. To be noted: TC32 Ewing sarcoma viability, CellTiter-Glo, 48 h; series mostly up to 45.8 µM. An excerpt: There is a large unmet medical need for treatments for Ewing sarcoma, a pediatric sarcoma. We sought to identify compounds that inhibited Ewing sarcoma cells in vitro with the goal to then test promising drugs in two drug combinations in vitro to look for synergistic drug combinations. Promising combinations would then proceed to additional validation, including in vivo testing.
Using the NCATS developed oncology compound library called the Mechanism of Interrogation Plate (MIPE), four Ewing sarcoma cell lines were evaluated (TC32, TC71, RDES, EW8). Compounds, in a 12-point titration series, were incubated with cells for 48 hours and the read out was cell viability (CellTiter-Glo from Promega). These initial experiments were used to select appropriate concentrations of each single agent for subsequent two-drug matrix combinations such that the concentrations in the matrices would span both activity and non-activity.
Cells, in the log phase of growth, were seeded in 5 uL of RPMI plus 5% FBS, […] L-glutamine, 100 U/ml penicillin and 100 ug/ml streptomycin into 1536-well solid-bottom white tissue culture treated Greiner Bio One Plates (789173-F) using a MultiDrop Combi (Thermofisher Scientific) dispenser and a small sterile cassette. One column was media alone to be used as a :"no cells" control. The plates were then covered with sterilized stainless steel gasketed lids from Kalypsys. After allowing cells to attach for 4 hours, 23 nL of test compound or control (negative control DMSO and positive control 9.2 uM Bortezomib-final) were added from a 1536-well polypropylene compound source plate to each well using a 1536 head pin tool from Kalypsys. Cells were then incubated for 48 hours at 37C, 95% relative humidity and 5% CO2. After 48 hours, plates were removed from the incubator and 3 uL of CellTiter-Glo (Promega) was added using an Aurora Flying Reagent Dispenser Bioraptor. Plates were incubated at room temperature for 10 minutes prior to reading the luminescence on the Viewlux (PerkinElmer). The relative luciferase units are used to calculate the percent activity using the activity of DMSO in the cells and no cells columns for normalization of no inhibition and full inhibition respectively.
On the technique in general: qHTS replaces the single test concentration by a dilution series.
Regarding `NC1(C(=O)N[C@@H](CCO)c2ccc(Cl)cc2)CCN(c2ncnc3[nH]ccc23)CC1`, the Potency was 16.6 µM (active). With `CCNC(=O)c1noc(-c2cc(C(C)C)c(O)cc2O)c1-c1ccc(CN2CCOCC2)cc1`, the Potency was 0.059 µM (active). In the case of `C[C@@H]1O[C@@H](O[C@H]2CC[C@@]3(C)[C@H](CC[C@@H]4[C@H]3C[C@@H](O)[C@]3(C)[C@@H](C5=CC(=O)OC5)CC[C@]43O)C2)C[C@H](O)[C@@H]1O[C@H]1C[C@H](O)[C@H](O[C@H]2C[C@H](O)[C@@H](O)[C@@H](C)O2)[C@H](C)O1` (stereo in doubt), the Potency is 0.241 µM (active). On to `CC(C)(F)C[C@H](N[C@@H](c1ccc(-c2ccc(S(C)(=O)=O)cc2)cc1)C(F)(F)F)C(=O)NC1(C#N)CC1`, for which the Potency is 18.7 µM (active).

With `CCC(=C(c1ccc(O)cc1)c1ccc(OCCNC)cc1)c1ccccc1`, the Potency was 23.5 µM (active). Regarding `CC[C@]1(O)C[C@H]2CN(CCC3=c4ccccc4=N[C]3[C@@](C(=O)OC)(c3cc4c(cc3OC)N(C)[C@H]3[C@@](O)(C(N)=O)[C@H](O)[C@]5(CC)C=CCN6CC[C@]43[C@@H]65)C2)C1`, the Potency result was “inactive”. Take `O=C(O)CCC=CCC[C@@H]1[C@H](N2CCCCC2)[C@@H](O)C[C@@H]1OCc1ccc(-c2ccccc2)cc1`: the Potency entry was “inactive”. For `CN1CCN(c2cccc(Nc3nc4c(-c5ccc(S(C)(=O)=O)cc5)cccn4n3)c2)CC1`, the Potency is 2.35 µM (active). Consider `CCCCC(C=O)NC(=O)C(CC(C)C)NC(=O)OCc1ccccc1` (stereo not given), for which the Potency entry was “inactive”. On to `CO[C@@H]1C(N(C)C(=O)c2ccccc2)C[C@H]2O[C@]1(C)n1c3ccccc3c3c4c(c5c6ccccc6n2c5c31)C(=O)NC4=O` (stereo not given in full), for which the Potency was 3.32 µM (active).

For the molecule `COc1ccc(Cn2ccc3ccc(C(=O)NO)cc32)cc1`, the Potency is 11.8 µM (active).

With `Nc1nc(Cl)nc2c1ncn2[C@@H]1O[C@H](CO)[C@@H](O)[C@H]1F`, the Potency result was “inactive”. For the molecule `Cc1nc(C(=O)NCC(=O)O)c(O)c2ccc(Oc3ccccc3)cc12`, the Potency entry was “inactive”. As to `CC[C@H](C)C(=O)O[C@H]1C[C@H](O)C=C2C=C[C@H](C)[C@H](CC[C@@H](O)C[C@@H](O)CC(=O)O)[C@H]21`, the Potency is 20.9 µM (active). As to `COc1ccc2ccc(=O)oc2c1CC=C(C)C`, the Potency result was “inactive”.

Take `O=C1C(CCC(O)c2ccc(F)cc2)C(c2ccc(O)cc2)N1c1ccc(F)cc1` (stereo not given): the Potency entry was “inactive”. `Cc1cc2c(cc1C1(c3ccc(C(=O)O)cn3)CC1)C(C)(C)CCC2(C)C`: the Potency entry was “inactive”.

`CC(=O)Nc1cccc(-n2c(=O)n(C3CC3)c(=O)c3c(Nc4ccc(I)cc4F)n(C)c(=O)c(C)c32)c1`: the Potency is 23.5 µM (active). As for `NC(=O)c1nnn(Cc2cc(Cl)c(C(=O)c3ccc(Cl)cc3)c(Cl)c2)c1N`, the Potency is 20.9 µM (active). Regarding `O=C(Nc1cccc(Cl)c1)Nc1ncc(CCNc2ncnc3ccsc23)s1`, the Potency is 0.296 µM (active). In the case of `C[C@@H](O[C@H]1OCCN(Cc2n[nH]c(=O)[nH]2)[C@@H]1c1ccc(F)cc1)c1cc(C(F)(F)F)cc(C(F)(F)F)c1`, the Potency is 16.6 µM (active). With `CCOc1ccccc1N=Nc1c(C)[nH]n(-c2nc(-c3ccccc3)cs2)c1=O` the figure was 11.8 µM (active); with `COc1ccnc(CS(=O)c2nc3ccc(OC(F)F)cc3[nH]2)c1OC` (stereo not given), “inactive”. In the case of `CO[C@H]1/C=C\O[C@@]2(C)Oc3c(C)c(O)c4c(O)c(c5c(nc6cc(C)ccn65)c4c3C2=O)NC(=O)C(C)=CC=C[C@H](C)[C@H](O)[C@@H](C)[C@@H](O)[C@@H](C)[C@H](OC(C)=O)[C@H]1C`, the Potency entry is “inactive”. With `Cc1ccc(NC(=O)c2ccc(CN3CCN(C)CC3)cc2)cc1Nc1nc(-c2cccnc2)cs1`, the Potency is 26.4 µM (active). Consider `CC(C)C[C@H](NC(=O)c1cc2ccccc2s1)C(=O)N1CCN(C(=O)[C@H](CO)NS(=O)(=O)c2ccc(Cl)cc2Cl)CC1`, for which the Potency is 23.5 µM (active).

For the molecule `C[C@]12C=CC(=O)C=C1CC[C@@H]1[C@@H]2[C@@H](O)C[C@@]2(C)[C@@H]1CC[C@]2(O)C(=O)CO`, the Potency result is “inactive”.

Turning to `Cn1cc(-c2ccc3nnc(Sc4ccc5ncccc5c4)n3n2)cn1`, the Potency entry is “inactive”.

As to `C=C1[C@H](n2cnc3c(=O)[nH]c(N)nc32)C[C@H](O)[C@H]1CO`, the Potency entry is “inactive”.

Turning to `CC1C(=O)OC2C(O)C34C5CC(C(C)(C)C)C36C(OC(=O)C6O)OC4(C(=O)O5)C12O` (stereo not given), the Potency result was “inactive”. On to `CC(C)(C)c1[nH]cnc1C=c1[nH]c(=O)c(=Cc2ccccc2)[nH]c1=O`, for which the Potency entry was “inactive”. As for `COc1cc(N2CCN(C)CC2)ccc1Nc1nc(N)c(C(=O)c2c(Cl)cccc2Cl)s1`, the Potency was 10.5 µM (active). With `C[C@@]1(c2cc(-c3cncnc3)c(F)cc2F)CCSC(N)=N1` the entry was “inactive”; with `CCn1c(-c2nonc2N)nc2cncc(CNC3CCNCC3)c21`, 14.8 µM (active); with `CC(=O)O[C@]1(C(C)=O)CC[C@H]2[C@@H]3C=C(Cl)C4=CC(=O)[C@@H]5C[C@H]5[C@]4(C)[C@@H]3CC[C@@]21C`, 16.6 µM (active). The value for `CN1c2ccccc2C(=O)N2CCc3c([nH]c4ccccc34)C21` (stereo not given) was 14.8 µM (active); that for `C[C@@H]1CC=CC=CC=CC=C[C@@H](O[C@@H]2O[C@H](C)[C@@H](O)[C@H](N)[C@H]2O)C[C@@H]2O[C@](O)(C[C@@H](O)C[C@@H]3O[C@@H]3C=CC(=O)O1)C[C@H](O)[C@@H]2C(=O)O` was 14.8 µM (active); that for `N=C1SC(=Cc2ccc(-c3ccc4c(c3)C(=O)NC4=O)o2)C(=O)N1c1ccc(Br)cc1` was 18.7 µM (active). Regarding `C[C@@]1(C(=O)Nc2ccc(F)nc2)CCCN1c1nc(Nc2cc(C3CC3)[nH]n2)c2cccn2n1`, the Potency is 0.418 µM (active).

In the case of `CCOC(=O)c1c(CSc2ccccc2)n(C)c2cc(Br)c(O)c(CN(C)C)c12`, the Potency is 13.2 µM (active).

(Values after PubChem BioAssay (NCATS).)
